Among the data in PubChem BioAssay (NCI) are growth values, retold here.

Compounds without any hit were thinned out: in the full panel of roughly 83,000, 20% have a hit.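 Single-concentration screen, 48 h exposure, 96-well plates. Endpoint: percent growth. Below 10 = active.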 A number with no mark means an inactive call. The source made the active and inactive calls.

Among the test systems are HCT-15 colon; HT29 colon; SNB-75 CNS; U251 CNS; PC-3 prostate; SK-MEL-5 melanoma; UACC-62 melanoma; LOX IMVI melanoma; SK-MEL-28 melanoma; SK-MEL-2 melanoma; SN12C renal; UO-31 renal; TK-10 renal; ACHN renal; CAKI-1 renal; A498 renal; CCRF-CEM leukemia; MOLT-4 leukemia; EKVX NSCLC; SNB-19 CNS.
What all share (assay): NCI-60 one-dose screen, 48 h (100 = growth as untreated, 0 = no growth, -100 = all killed)
Details in all cases: 10 µM

On to `CC(=O)N(O)c1ccc(/C=C/c2ccccc2)cc1`, for which the growth was 62.7% in the test with HCT-15 colon; 47% with HT29 colon; 16% in the test with SNB-75 CNS; 14.1% with U251 CNS; 36.1% in the test on PC-3 prostate; 73.7% with SK-MEL-5 melanoma. Also, the growth in the test with UACC-62 melanoma is 32.2%; in the test with LOX IMVI melanoma, 25.9%; with SK-MEL-28 melanoma, 75.4%; with SK-MEL-2 melanoma, 92.7%; in the test with SN12C renal it was 26.5%; in the test with UO-31 renal, -30.8% (active). Further, the growth is 4.86% (active) in the test with TK-10 renal; -18.1% (active) in the test with ACHN renal; 0.955% (active) with CAKI-1 renal; -78.8% (active) in the test with A498 renal; 26.5% in the test with CCRF-CEM leukemia; 41.8% in the test on MOLT-4 leukemia.
With `OC(CNC1CCCC1)Cn1c2ccccc2c2ccccc21` (configuration not stated), the growth with HCT-15 colon was -37.6% (active); with HT29 colon, -0.747% (active); in the test on SNB-75 CNS, 51.5%; in the test on U251 CNS, -34.5% (active); in the test on PC-3 prostate it was 27%; in the test on UACC-62 melanoma, -50.9% (active). Further, the growth in the test on LOX IMVI melanoma was -75.9% (active); in the test on SK-MEL-28 melanoma, -60% (active); with SK-MEL-2 melanoma, 48.9%; in the test with SN12C renal, 50.7%; with UO-31 renal, 12.3%; in the test on TK-10 renal it was 29.2%. The growth in the test with ACHN renal is 15.1%; with CAKI-1 renal, 31.8%; with A498 renal it was 58%; in the test on CCRF-CEM leukemia, 4.28% (active); in the test on MOLT-4 leukemia it was -13.9% (active).
For `O=[N+]([O-])C1CC2C=CC1C2` (configuration not stated), the growth is 100% in the test on HCT-15 colon; 99% in the test on HT29 colon; 93.1% in the test with SNB-75 CNS; 101% with U251 CNS; 96.9% with PC-3 prostate; 106% in the test with SK-MEL-5 melanoma. The growth in the test with UACC-62 melanoma is 103%; with LOX IMVI melanoma, 95.6%; in the test on SK-MEL-28 melanoma it was 110%; in the test with SK-MEL-2 melanoma, 92.8%; with EKVX NSCLC it was 92.7%; with SN12C renal it was 102%. Further, the growth is 80.8% in the test with UO-31 renal; 112% in the test on TK-10 renal; 106% with ACHN renal; 95.1% in the test on CAKI-1 renal; 78.2% in the test on A498 renal; 96.1% with MOLT-4 leukemia.
On to `CCN(CC)c1ccc(/C=C/C2=[N+](C)c3ccccc3C2(C)C)c(C)c1`, for which the growth with HCT-15 colon was 10.5%; with HT29 colon, 2.67% (active); with SNB-75 CNS, 7.22% (active); in the test on U251 CNS, 7.12% (active); in the test with PC-3 prostate, 7.18% (active); in the test on SK-MEL-5 melanoma, -97.5% (active). Besides, the growth with UACC-62 melanoma is -21.4% (active); with LOX IMVI melanoma, 3.02% (active); with SK-MEL-28 melanoma, 9.14% (active); in the test with SK-MEL-2 melanoma it was -12.7% (active); with EKVX NSCLC, 10.6%; in the test with UO-31 renal, 8.27% (active). The growth with TK-10 renal is 9.49% (active); in the test with ACHN renal, 5.97% (active); in the test on CAKI-1 renal it was 15.5%; in the test on A498 renal it was 3.94% (active); in the test with CCRF-CEM leukemia it was 4.91% (active); in the test with MOLT-4 leukemia it was -20.4% (active).
As to `N#CN1CC[C@H](C(=O)Nc2ncc(-c3ccccc3)s2)C1`, the growth in the test with HCT-15 colon is 3.19% (active); with HT29 colon, -35.6% (active); in the test with SNB-75 CNS, -43.8% (active); in the test on U251 CNS it was 2.64% (active); in the test on PC-3 prostate it was 11.1%; with SK-MEL-5 melanoma it was -56% (active). Besides, the growth in the test on UACC-62 melanoma was -37.1% (active); with LOX IMVI melanoma, 4.1% (active); in the test on SK-MEL-28 melanoma it was 5.29% (active); in the test with SK-MEL-2 melanoma, -43.8% (active); in the test on EKVX NSCLC, -0.13% (active); in the test on UO-31 renal, 7.47% (active). Further, the growth in the test on TK-10 renal is -30.9% (active); in the test with ACHN renal, 4.65% (active); with CAKI-1 renal, 9.65% (active); in the test on CCRF-CEM leukemia, 9.27% (active); with MOLT-4 leukemia, -19.7% (active).
As for `Cc1ccc(S(=O)(=O)N2CCc3ccccc3CC2)cc1`, the growth in the test on HCT-15 colon is 78.4%; with HT29 colon, 91.8%; in the test with SNB-75 CNS, 78.6%; in the test on U251 CNS it was 56.3%; in the test on PC-3 prostate, 36.4%; with SK-MEL-5 melanoma, 46.1%. The growth was 74.1% in the test with UACC-62 melanoma; 76.4% in the test with LOX IMVI melanoma; 94.6% with SK-MEL-28 melanoma; 80.9% in the test with SK-MEL-2 melanoma; 22% in the test with EKVX NSCLC; 85.3% in the test with SN12C renal. For the same compound, the growth was 70.2% with UO-31 renal; 74.2% in the test with TK-10 renal; 85.5% in the test with ACHN renal; 78.7% in the test with CAKI-1 renal; 87.4% with A498 renal; 80.5% with MOLT-4 leukemia.
Turning to `CC1(C)CC(OCCCC[P+](c2ccccc2)(c2ccccc2)c2ccccc2)CC(C)(C)N1O`, the growth in the test on HCT-15 colon is 9.52% (active); with HT29 colon it was 10.6%; with SNB-19 CNS, 3.91% (active); in the test on U251 CNS it was 8.32% (active); in the test on PC-3 prostate it was -45.6% (active); in the test with SK-MEL-5 melanoma it was -98.4% (active). Moreover, the growth with UACC-62 melanoma was -35.9% (active); in the test on LOX IMVI melanoma, -74.2% (active); in the test with SK-MEL-28 melanoma, -55.8% (active); in the test on SK-MEL-2 melanoma, -23.4% (active); with EKVX NSCLC, 3.22% (active); in the test on SN12C renal it was 4.65% (active). In addition, the growth is -18.8% (active) in the test on UO-31 renal; -21.1% (active) in the test on TK-10 renal; -8.25% (active) in the test with ACHN renal; -25.7% (active) in the test on CAKI-1 renal; -5.35% (active) with A498 renal; -37.1% (active) with CCRF-CEM leukemia. Moreover, the growth in the test with MOLT-4 leukemia was 0.462% (active).
For the compound `COc1ccc(-c2[nH]ncc2/C=C/c2cc(C(F)(F)F)[nH]c(=O)n2)cc1`, the growth is 97% in the test with HCT-15 colon; 99.1% in the test on HT29 colon; 88% in the test with SNB-75 CNS; 88.5% in the test on U251 CNS; 98.7% with PC-3 prostate; 93.7% with SK-MEL-5 melanoma. Also, the growth in the test on UACC-62 melanoma is 102%; with LOX IMVI melanoma, 87.4%; in the test with SK-MEL-28 melanoma, 114%; with SK-MEL-2 melanoma, 82.9%; in the test on SN12C renal it was 96.2%; in the test on UO-31 renal it was 87.1%. Further, the growth in the test on TK-10 renal was 94.8%; with ACHN renal, 92.6%; with CAKI-1 renal it was 102%; in the test with A498 renal, 89.3%; in the test with CCRF-CEM leukemia it was 73%; with MOLT-4 leukemia, 86%.
Take `NC(=O)C12C(=O)NC(=O)C1(C(=O)O)C21CCCC1` (configuration not stated): the growth in the test with HCT-15 colon is 107%; with HT29 colon, 110%; in the test on SNB-75 CNS it was 84.2%; with U251 CNS, 102%; in the test with PC-3 prostate it was 99%; with SK-MEL-5 melanoma, 106%. The growth with UACC-62 melanoma is 101%; with LOX IMVI melanoma, 102%; in the test with SK-MEL-28 melanoma, 109%; with SK-MEL-2 melanoma, 108%; in the test on EKVX NSCLC, 106%; in the test with SN12C renal, 101%. Further, the growth in the test with UO-31 renal was 75.8%; with TK-10 renal it was 111%; with ACHN renal, 112%; in the test on CAKI-1 renal it was 112%; with A498 renal, 114%; with CCRF-CEM leukemia, 96.9%. Further, the growth in the test with MOLT-4 leukemia was 97.2%.
